# Compounds without any hit were thinned out: in the full panel of roughly 83,000, 20% have a hit.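 In brief: 96-well plates, 48 h treatment, single concentration, percent growth endpoint.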 Values without a mark were called inactive. Calls of active or inactive are those of the source. The calls were made as follows: active = growth percent below 10; inactive = the rest.
# Legend:
# Test in all cases: NCI-60 one-dose screen, 48 h (100 = growth as untreated, 0 = no growth, -100 = all killed)
# Conditions in all cases: 10 µM unless noted
# DU-145 prostate = system: DU-145 prostate
# K-562 leukemia = system: K-562 leukemia
# MALME-3M melanoma = system: MALME-3M melanoma
# MDA-MB-231 breast = system: MDA-MB-231 breast
# RXF 393 renal = system: RXF 393 renal
# SF-268 CNS = system: SF-268 CNS
# SF-295 CNS = system: SF-295 CNS
# SF-539 CNS = system: SF-539 CNS
# UACC-257 melanoma = system: UACC-257 melanoma
# M14 melanoma = system: M14 melanoma
SMILES,growth (DU-145 prostate),growth (K-562 leukemia),growth (MALME-3M melanoma),growth (MDA-MB-231 breast),growth (RXF 393 renal),growth (SF-268 CNS),growth (SF-295 CNS),growth (SF-539 CNS),growth (UACC-257 melanoma),growth (M14 melanoma)
O=C(c1ccccc1)c1ccc(C2CCCCC2)cc1,106%,103%,87.4%,102%,100%,100%,94.3%,102%,105%,96.8%
O=C(N/N=C/c1ccc(Cl)cc1)c1[nH]c2ccc(Cl)cc2c1-c1ccccc1,-2.5% (active),39.3%,62.3%,9.64% (active),34.6%,27.2%,-24.1% (active),-0.139% (active),59.9%,20.2%
Nc1c(C(=O)Nc2ccccc2C(F)(F)F)sc2nc3c(cc12)CCC3,108%,94.4%,99.8%,92%,84.6%,106%,95.1%,100%,101%,113%
COC1=CC(c2ccc[nH]2)=N/C1=C\c1[nH]c(C)c(CC(=O)NCc2ccccc2)c1C,34.7%,0.172% (active),-42.2% (active),0.672% (active),30.5%,11.3%,-55.5% (active),2.49% (active),-19.4% (active),-49% (active)
O=S(=O)(NCCCNc1nccc(-c2c(-c3ccc(F)c(O)c3)nc3occn23)n1)c1ccc(Cl)cc1,73.5%,45.8%,5.66% (active),40.4%,30.8%,66.5%,103%,87.5%,33.8%,19.6%
O=C1NC(=C(Cl)Cl)/C(=N\S(=O)(=O)NCc2ccccc2)N1,105%,81.4%,104%,115%,113%,102%,114%,93.7%,85.6%,94.3%
Cn1cc(-c2csc(-c3c[nH]c4ccccc34)n2)c2cnccc21,20.9%,-28.1% (active),-79% (active),-37.4% (active),-84% (active),54.6%,-69.7% (active),-88.4% (active),90.9%,-80.2% (active)
CCO/C=N/C1=C(C#N)C(c2ccc(Cl)cc2)c2sc3c(F)cccc3c2O1 (stereo not given),88.2%,24.6%,71.3%,71.3%,76.9%,68.5%,52.8%,81.6%,89%,46.1%
Cc1nc2sc(C(=O)Nc3cccc4ccccc34)c(N)c2cc1C(O)c1ccccc1 (stereo not given),5.38% (active),4.79% (active),46.9%,17.1%,36.2%,23.5%,10.2%,-7.12% (active),51.6%,7.59% (active)
CCN1CCN(C(=O)[C@]23CCC(C)(C)C[C@@H]2C2=CC[C@@H]4[C@@]5(C)CCC(=O)C(C)(C)[C@@H]5CC[C@@]4(C)[C@]2(C)CC3)CC1,76.6%,21.1%,40.5%,56.5%,61%,41.5%,76.3%,48.9%,32.8%,57.1%
O=C1c2ccccc2-c2c1c1c(=O)[nH]c3ccccc3c1n2Cc1ccccc1,79%,63.3%,14%,62%,25.2%,50.7%,60.3%,55.7%,74.9%,84.2%
COC(=O)c1c2c(c(C)[n+]([O-])c1C)C(=O)C(NCc1cccc(OC)c1)=CC2=O,54.8%,13.7%,-89.9% (active),5.97% (active),38.7%,36.8%,69.9%,11.4%,-25.5% (active),12.9%
O=C(O)c1ccc(-n2cc(/C=N/Nc3ccccc3)c(-c3ccc(F)cc3F)n2)cc1,49.2%,18.6%,70.4%,41%,92.9%,45.8%,77.2%,75.3%,114%,41.8%
O=[N+]([O-])c1cccc(-c2nc3cc4nc5ccccc5[nH]c4cc3n2)c1,106%,90.9%,113%,110%,115%,98.2%,100%,106%,98.3%,103%
COc1ccc(C(O)c2cc3c(N)c(C(=O)Nc4cccc(Br)c4)sc3nc2C)cc1 (stereo not given),3.17% (active),9.61% (active),31.8%,2.61% (active),28.2%,6.77% (active),8.77% (active),-19.9% (active),45.7%,11.5%
Cc1ccc2c(c1)=C/C(=C\c1cc(-c3ccccc3)oc1O)C(=O)N=2,104%,91.7%,110%,116%,106%,91.6%,93.1%,101%,109%,90.6%
N#Cc1nc(-c2ccc(F)cc2)oc1S(=O)(=O)N1CCCCC1,99%,7.64% (active),42.8%,78.1%,55.4%,106%,104%,72.6%,91.2%,68.7%
O=c1[nH]c(Cc2nc3ccccc3s2)nc2cc(Br)ccc12,70.5%,23.2%,90.7%,65.6%,104%,61%,76.5%,90.3%,72.2%,35.2%
CCOC(=O)c1csc(NC(=O)COc2ccc(/C=C3\Oc4ccccc4C3=O)cc2)n1,114%,62.7%,109%,81.7%,79.6%,88.3%,102%,95.5%,87.9%,94.6%
O=C(/C=C/c1cccs1)Nc1ncc(Cc2ccccc2F)s1,11.4%,24%,40.5%,33.8%,-32.4% (active),55.9%,9.52% (active),-4.04% (active),58.6%,-3.15% (active)
Cn1ccnc1C(=O)/C=C/c1ccc(C(=O)Nc2ccc(Cl)cc2)cc1,10.9%,2.13% (active),51.5%,1.85% (active),-57.1% (active),0.451% (active),27.3%,-73.4% (active),51.6%,6.17% (active)
COc1ccc2c(c1)N(CCO)C1=C(C(=O)OC1)C2c1cccc(F)c1 (stereo not given),10.1%,9.63% (active),55.7%,36%,31.3%,35.5%,-15.6% (active),-17.3% (active),67.6%,-1.78% (active)
Nc1nc(-c2ccc(Cl)cc2)nc2c1sc(=S)n2-c1ccccc1,56.1%,41.1%,-15.9% (active),34.7%,-2.61% (active),40.7%,16.4%,-20.7% (active),59.9%,68.1%
C=CCN=c1sc2c(n1NC(=O)c1cc3ccc1CCc1ccc(cc1)CC3)C(=O)c1ccccc1C2=O,-90.7% (active),-12.3% (active),-88.6% (active),-6.76% (active),-26.3% (active),8.79% (active),69.2%,-98.3% (active),-72.6% (active),-93.9% (active)
c1ccc(Cn2cc3c(c2)-c2oncc2CC3)cc1,19.6%,13.9%,86%,8.74% (active),0.371% (active),37.2%,20.3%,-9.18% (active),82.8%,19.9%
